The target in the assay is Pantothenate synthetase (Mycobacterium tuberculosis (strain ATCC 25618 / H37Rv)) (UniProt P9WIL5). As to the kind of experiment: Recombinant Mtb pantothenate synthetase (PanC) inhibitors, coupled enzyme, confirmatory (AID 375).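 Note: 0% = full reaction with vehicle and 100% = no enzyme background.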 The settings on record: coupled enzyme assay; at 10 µM, hits give high values.

A number with no mark means an inactive call. The rule behind the calls is not given here. Where a SMILES comes first, the peptide text is derived from it. The star is where a group is joined. Boc = CC(C)(C)OC(=O)*

Pantothenate synthetase (Mycobacterium tuberculosis (strain ATCC 25618 / H37Rv)), sequence (P9WIL5 whole entry, looked up): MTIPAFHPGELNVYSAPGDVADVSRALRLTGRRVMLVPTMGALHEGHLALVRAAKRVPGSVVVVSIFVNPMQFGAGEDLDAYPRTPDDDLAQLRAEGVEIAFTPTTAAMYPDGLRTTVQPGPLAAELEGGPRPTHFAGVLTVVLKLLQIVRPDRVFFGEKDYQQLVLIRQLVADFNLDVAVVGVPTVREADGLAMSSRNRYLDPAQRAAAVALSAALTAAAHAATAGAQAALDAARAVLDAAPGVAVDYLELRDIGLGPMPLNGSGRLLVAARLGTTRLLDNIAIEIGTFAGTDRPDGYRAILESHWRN

In general, inhibition refers to the relative decrease from the control value, in per cent. As for `CCn1c(NC(=O)c2cccc(Cn3cc(Cl)cn3)c2)nc2ccccc21`, the inhibition is 0%.
For `CCOCCn1c(CN2CCN(c3cccc(Cl)c3)CC2)nc2c1c(=O)n(C)c(=O)n2C`, the inhibition is 4%.
For the compound `CC(=O)C1=C(C)NC(SCSc2ccccc2)=C(C#N)C1c1cccnc1` (centres undefined), the inhibition is 4%.
With `CC1=C(C(=O)OCCOC(C)C)C(c2cc3c(cc2Br)OCO3)C2=C(CCCC2=O)N1` (centres undefined) the figure was 0%.
With `Cc1nnc2sc(-c3cccc(NC(=O)c4cccnc4)c3)nn12` the figure was 0%; with `COCCNC(=O)C(c1ccc(C)o1)N(Cc1ccc(F)cc1)C(=O)Cn1nnc2ccccc21` (centres undefined), 8%.
With `CCOC(=O)C(C)(C)Sc1nc2c(cnn2-c2ccc(Cl)cc2)c(=O)[nH]1` the figure was 0%; with `Cc1nc2cc(-n3ccc(=O)cc3)ccc2n1-c1ccccc1`, 2%.
Regarding `O=C1c2ccccc2C(Nc2ccc(-c3nc4ccccc4[nH]3)cc2)N1Cc1ccco1` (centres undefined), the inhibition is 5%.
With `COC(=O)Cn1c(=NC(=O)CSCC(=O)Nc2cc(C)on2)sc2ccccc21` the figure was 0%; with `CCn1cc(C(=O)NCC2CCCO2)c(=O)c2cc(S(=O)(=O)N(C)C)ccc21` (centres undefined), 0%.
The result for `CCOC(=O)CNC(=O)CSc1ncnc2c1cnn2-c1ccccc1` reads 0%.
The result for `CN(C)c1ccc(NC(=O)CSCc2nc3c(nnn3Cc3ccc(F)cc3)c(=O)[nH]2)cc1` reads 3%; that for `CCOC(=O)N1CCN(C(=O)CN(C2CCCCC2)S(=O)(=O)c2ccc(F)cc2)CC1`, 0%.
With `CCc1nnc(NC(=O)CSc2nc(-c3ccc(OC)cc3)ns2)s1`, the inhibition is 0%.
With `Cc1cc(S(=O)(=O)N(Cc2ccccc2)Cc2ccc(N(C)C)cc2)ccc1-n1cnnn1` the figure was 0%.
With `CCCc1ccccc1OCCNC(C)=O` the figure was 3%; with `c1ccc(-c2cc3c(nn2)CCc2nonc2-3)cc1`, 0%.
For the compound `COC(=O)NCC(c1cccnc1)N1CCOCC1` (centres undefined), the inhibition was 0%.
With `C[C@H](CS)C(=O)N1CCC[C@H]1C(=O)O` the figure was 2%.
With `COc1ccccc1-c1nnc2sc(-c3ccc(N(C)C)cc3)nn12` the figure was 5%; with `OC(CN1CCN(c2ccccn2)CC1)Cn1c2ccccc2c2ccccc21` (centres undefined), 0%; with `COc1cc(C(=O)N2c3ccccc3CC2C)cc(OC)c1OC` (centres undefined), 0%.
The result for `COc1ccc(CN(C)CC(=O)c2c(N)n(Cc3ccccc3)c(=O)n(C)c2=O)c(OC)c1` reads 0%.
On to `CN1C(=O)C(O)(CC(=O)c2ccc(F)cc2)c2cc(Br)ccc21` (centres undefined), for which the inhibition is 0%.
With `O=C(CCS(=O)(=O)c1cccc2nsnc12)NCc1ccccc1` the figure was 0%; with `COCc1nnc(SCC(=O)NC(C)c2ccccc2)n1-c1ccccc1` (centres undefined), 4%; with `COc1ccc(OC)c2[nH]c(=O)c(CCNC(=O)C(C)C)cc12`, 0%.
The result for `O=C(CCCCCn1c(=S)[nH]c2cc3c(cc2c1=O)OCO3)N1CCN(Cc2ccccc2)CC1` reads 1%.
With `Cc1nnc(N(C)C(=O)Cc2ccc3c(c2)OCO3)s1` the figure was 0%; with `Cc1sc2ncnc(OCC(=O)N3CCN(S(=O)(=O)c4ccccc4)CC3)c2c1C`, 0%.
In the case of `CC1(C)CC(=O)c2cnc(NC(=O)Cc3ccc(Cl)cc3)nc2C1`, the inhibition is 0%.
With `COc1ccc(NC(=O)c2oc3ccccc3c2NC(=O)c2ccco2)cc1` the figure was 0%; with `O=C(CN1C(=O)CC(c2ccco2)Sc2ccccc21)Nc1ccccc1F` (centres undefined), 0%.
The result for `Cc1ccc(NC(=O)c2oc3ccc(S(=O)(=O)N4CCOCC4)cc3c2C)cc1C` reads 3%; that for `CC(C)CC(NC(=O)OC(C)(C)C)C(=O)NC(C(=O)NC(C)C(N)=O)C(C)C` (stereo not drawn) (Boc-Leu-Val-Ala-NH2; configuration not given here), 16%.
The result for `CCOC(=O)Cn1nnnc1CN(Cc1ccc(OC)cc1)Cc1cc2cc(C)cc(C)c2[nH]c1=O` reads 3%; that for `C=CCn1c(COc2ccccc2F)nnc1SCC(=O)N1CC(=O)Nc2ccccc21`, 1%; that for `CN/C(=C/[N+](=O)[O-])NCCSCc1ccc(CN(C)C)o1`, 4%.
As for `CC(=O)Nc1ccc(NC(=O)c2cc(C)nn2-c2ccccc2)cc1`, the inhibition was 2%.
The result for `COc1ccc(/C=N/O)cc1COc1ccc(NC(C)=O)cc1` reads 1%; that for `CC(=O)c1cc2c(=O)c3cc(C)ccc3oc2nc1C`, 0%; that for `CC(=O)c1cc(F)c(N2CCN(C(=O)Cc3ccccc3)CC2)cc1C`, 0%.
Turning to `O=C1CC(c2ccccc2)CC(O)=C1C=NCCCN1CCOCC1` (centres undefined), the inhibition is 5%.
With `O=C(CSc1nnc2ccccn12)NCCN1C(=O)CSC1=O` the figure was 0%; with `Cc1ccc(-c2cc(C(=O)Nc3cc(C)on3)c3ccccc3n2)c(C)c1`, 0%; with `Cc1ccc(C)n1-n1c(C)nc2sc(-c3ccccc3)cc2c1=O`, 0%.
With `O=C1CN(Cc2ccccc2)C(=NCc2ccco2)S1` the figure was 0%; with `CN(C)CCOC(=O)C(c1ccccc1)C1(O)CCCC1` (centres undefined), 5%; with `Cc1nnc(NC(=O)Nc2cccc(Cl)c2)s1`, 0%.
With `COc1ccc(C2/C(=C(/O)c3ccccc3)C(=O)C(=O)N2C)cc1` (centres undefined) the figure was 0%.
As for `OCC#CCSc1nnc(-c2ccccc2Br)o1`, the inhibition was 0%.
With `CC(C)n1c(NCc2c[nH]c3ccccc23)nc2ccccc21` the figure was 0%; with `O=c1[nH]c(Nc2ccccc2)cc2ccccc12`, 0%; with `CN(C)CCCN1C(=O)c2oc3ccccc3c(=O)c2C1c1cccs1` (centres undefined), 0%.
With `COc1ccc(CN(CC(=O)NCC2CCCO2)C(=O)CNS(=O)(=O)c2ccc(C)cc2)cc1` (centres undefined) the figure was 9%; with `COC(=O)c1ccccc1NC(=O)Cn1c(-c2nonc2N)nc2ccccc21`, 0%; with `Nc1ccc2cn[nH]c2c1`, 0%.
The result for `Cc1ccc(N2CCN(S(=O)(=O)N(C)C)CC2)c(C)c1` reads 0%.
In the case of `O=C(CSc1nc2c(c(=O)n1-c1ccc(F)cc1)SCC2)NCC1CCCO1` (centres undefined), the inhibition is 6%.
With `CCCCN(CC)S(=O)(=O)c1ccc2c(c1)CCCN2C(C)=O`, the inhibition is 6%.
With `Cc1noc(COc2ccccc2OCC(O)CNC(C)(C)C)n1` (centres undefined) the figure was 4%.
The result for `CCOCC(=O)Nc1c(C(=O)Nc2ccc(OC)cc2OC)oc2ccccc12` reads 0%; that for `O=S(=O)(c1ccc(F)c(Cl)c1)N1CCCC1`, 0%; that for `COc1ccc(S(=O)(=O)N(CC(=O)N2CCN(c3ccccc3OC)CC2)c2ccccc2)cc1`, 0%.
The result for `O=C(CSc1nnnn1-c1ccc(Cl)cc1)NC(=O)Nc1ccc2c(c1)OCCO2` reads 2%.
Consider `Cc1nn(-c2ccc(F)cc2)c2sc(C(=O)O)cc12`, for which the inhibition was 0%.
The result for `CN(CCCNC(=O)c1cn(C)c2ccc(S(=O)(=O)N(C)C)cc2c1=O)c1ccccc1` reads 4%; that for `CCC(C)NC(=O)c1cc(CC(C)C)on1` (centres undefined), 2%.
Turning to `COC(=O)Cn1cnc2c(nnn2-c2ccc(C)cc2)c1=O`, the inhibition was 0%.
For the compound `CCOC(=O)c1[nH]nc(N)c1NC(=O)c1ccc(Cl)cc1Cl`, the inhibition is 0%.
The result for `O=C(Cn1ncc2c1-c1ccccc1OC2)Nc1ccc(Cl)cn1` reads 6%.
With `CCOC(=O)c1cccc(NC(=O)CS(=O)(=O)Cc2nc(-c3cccc(OC)c3)oc2C)c1` the figure was 0%; with `Cc1cc(=O)n2nc(-c3ccccc3)sc2n1`, 0%.
The result for `CCOc1ccc(NC(=O)CSc2nnnn2CC(=O)O)cc1` reads 0%; that for `CC1CCc2nn(CC(=O)Nc3ccc(F)cc3F)cc2C1` (centres undefined), 5%.
On to `Cc1ccc(N=Cc2ccc[nH]2)c(O)c1`, for which the inhibition is 0%.
The result for `COc1ccc2nc(NC(=O)CSc3nnc(-c4ccoc4C)n3C)sc2c1` reads 2%; that for `O=C(O)CC1Sc2nc3ccccc3n2C1=O` (centres undefined), 0%; that for `CC(=O)N1CCc2c(sc(NC(=O)c3ccc(S(=O)(=O)N(C)C)cc3)c2C#N)C1`, 0%.
With `CCOC(=O)c1sc(NC(=O)CSc2ncn(-c3ccccc3)n2)nc1C` the figure was 3%.
As to `CCN(CCNC(=O)CS(=O)(=O)Cc1nc(-c2cccc(OC)c2)oc1C)c1ccccc1`, the inhibition was 0%.
The result for `CCCc1nc2ccccc2c(=O)n1NC(=O)c1c(O)c2cccc3c2n(c1=O)CCC3` reads 0%.
The result for `COC(=O)CN1C(=O)C2(C(C#N)=C(N)Oc3c2c(C)nn3-c2ccccc2)c2ccccc21` (centres undefined) reads 3%; that for `CC1=C(C(=O)NCc2ccccn2)C2(CCC(C)CC2)OC1=O` (centres undefined), 0%; that for `CC(=O)NCCc1nc2ccccc2[nH]1`, 0%.
The result for `CCOC(=O)Nc1cc(OCC)c(NC(=O)C2CC2)cc1OCC` reads 0%; that for `O=C(Nc1cccc2ccccc12)N1CCN(c2ccccc2)CC1`, 3%; that for `O=C(CC1Oc2ccccc2NC1=O)NCCCN1CCOCC1` (centres undefined), 0%.
Regarding `O=C(NC1CCCCC1)C1CCCN1C(=O)NCc1ccccc1` (centres undefined), the inhibition is 4%.
Consider `O=C(CNCC1CCCO1)Nc1ccccc1-n1cccc1` (centres undefined), for which the inhibition was 2%.
As for `CC(C)N(C(=O)CSc1nnc(-c2cc3ccccc3cc2O)n1Cc1ccco1)C(C)C`, the inhibition was 1%.
The result for `CN(C)CCNC(=O)c1ccc(COCC(F)(F)F)cc1` reads 0%.
The result for `C=CCNC(=O)c1ccc(Cl)cc1Cl` reads 0%; that for `CC(=O)Nc1ccc(N=Cc2nc(-c3ccc(C)cc3)oc2O)cc1`, 0%.
With `CCOc1ccc(NCc2nnc(SCC(=O)Nc3cc(C)on3)n2-c2ccccc2OC)cc1` the figure was 13%.
On to `C1=C(CCNc2ncnc3c2cnn3-c2ccccc2)CCCC1`, for which the inhibition is 6%.
Regarding `CN1C2C=C3C(C#N)=C(N)C(C#N)(C#N)[C@@H](c4ccc(Cl)cc4)[C@@H]3C1CC2` (some centres undefined), the inhibition is 7%.
The result for `O=C(O)C1C2C=CC3(CN(C4CCCC4)C(=O)C13)O2` (centres undefined) reads 4%.

Values taken from PubChem BioAssay.
